Source: PubChem BioAssay
Cdc42 wt GTP – human Cdc42 wildtype GTP binding change, either direction | P60953 | GST-Cdc42 beads, Bodipy-GTP binding, flow cytometry; actives lie on both sides | percent activity (GTP binding), % at 10 µM | hit rate 0.2% among 190,000 | AID 761;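 active = percent activity GTP binding at least 20 points away from the 100% baseline, either down as inhibitor or up as activator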;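 also: median bead fluorescence of bound Bodipy-FL-GTP at 100 nM; 0% = excess unlabeled GTP control and 100% = no compound control; below 100% means less GTP binding so inhibitor and above means activator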
Target sequence (P60953 whole entry, looked up): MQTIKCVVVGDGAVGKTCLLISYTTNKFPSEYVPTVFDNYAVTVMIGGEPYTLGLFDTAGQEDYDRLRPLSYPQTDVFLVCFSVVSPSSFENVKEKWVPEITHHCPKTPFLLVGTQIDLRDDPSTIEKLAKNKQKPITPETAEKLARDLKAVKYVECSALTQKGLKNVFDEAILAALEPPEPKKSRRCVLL
HRas wt GTP bind – modulators of GTP binding to human HRas wildtype; hit rate 0.14% among 190,000; P01112; GST-Ras wt beads, Bodipy-FL-GTP binding, flow cytometry; actives lie on both sides; GTP binding activity, % at 10 µM; AID 759;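 active = GTP binding activity at least 20% away from the 100% baseline, either lowered as inhibitor or raised as activator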;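 also: 0% = unlabeled GTP competition control and 100% = no-compound control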
Target sequence (P01112 whole entry, looked up): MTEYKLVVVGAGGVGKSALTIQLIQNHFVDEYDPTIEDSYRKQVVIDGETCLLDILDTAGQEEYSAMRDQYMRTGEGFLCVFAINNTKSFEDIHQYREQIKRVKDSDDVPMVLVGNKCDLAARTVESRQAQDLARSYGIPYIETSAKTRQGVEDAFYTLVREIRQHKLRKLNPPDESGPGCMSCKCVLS
Rac1 wt GTP bind – modulators of human Rac1 wildtype GTP binding; P63000; GST-Rac1 beads, fluorescent GTP binding, flow cytometry; actives lie on both sides; 0 = cold GTP competed, 100 = untreated; GTP binding activity (% of control), % at 10 µM; hit rate 0.27% among 190,000; AID 757;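 active = GTP binding activity at least 20 points away from the 100% control level, either lower or higher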
Rac1 act GTP bind – modulators of GTP binding to human Rac1 activated mutant | P63000 | percent activity (GTP binding), % at 10 µM | hit rate 0.11% among 190,000 | AID 764 | GST-Rac1 activated beads, fluorescent GTP binding, flow cytometry; actives lie on both sides; 100% means binding = to untreated wells;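 active = GTP binding at least 20 percentage points away from the 100% baseline, in either direction, so actives lie on both sides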
Rab7 wt modul – dog Rab7 wildtype GTP binding, inhibitors and activators | GTP binding activity (percent of control), % at 10 µM | hit rate 0.055% among 190,000 | GST-Rab7 beads, fluorescent GTP binding, flow cytometry; actives lie on both sides; untreated = 100%, excess cold GTP = 0%;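 active = fluorescent GTP binding to Rab7 beads changed by at least 20 points from the 100% baseline, either direction, mostly lower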;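 also: median green fluorescence of bound Bodipy-FL-GTP per Rab7 bead population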
Rab2A wt mod – changes GTP binding to wildtype dog Rab2A, up or down; P61105; GST-Rab2 wt beads, Bodipy-GTP binding, flow cytometry; GTP binding activity, % at 10 µM; hit rate 0.19% among 190,000; AID 760;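 active = GTP binding activity at least 20 points away from 100%, either lowered or raised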;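 also: 0% = beads with excess unlabeled GTP and 100% = no-compound control corrected for plate trend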
An asterisk follows results filed as active; [ ] = remark or other dose. Sampled rows, rich in hits. Any-hit rate of the full collection: about 0.37%.

SMILES	Cdc42 wt GTP	HRas wt GTP bind	Rac1 wt GTP bind	Rac1 act GTP bind	Rab7 wt modul	Rab2A wt mod
Cc1ccc(COc2ccsc2C(=O)O)cc1	120*[activator]	114	118	115	98	117
COc1ccc(/C=C2\N=C(SC)SC2=O)cc1OC	82	81	81	81	64*	77*
Cc1ncc(CC(=O)n2cc(C(=O)c3cc(F)ccc3O)cn2)s1	97	98	99	98	97	97
COCCNC(=S)Nc1ccc2[nH]c(=O)[nH]c2c1	97	96	91	92	95	95
CCNC(=O)c1cc2c(=O)n3cccc(C)c3nc2n(CCc2ccccc2)c1=N	71*	71*	81	82	87	72*
COc1ccc(S(=O)(=O)Cc2ccc(C(=O)N3CCN(c4cc(Cl)ccc4C)CC3)o2)cc1	74*	80	76*	76*	77*	72*
NC(=O)N=Nc1c(O)[nH]c2c(Br)cc(Br)cc12	75*	78*	69*	87	83	75*
COc1cc(/C=N/NC(=O)CN(Cc2ccccc2)S(=O)(=O)c2ccc3c(c2)OCCO3)ccc1O	89	81	78*	88	90	78*
COc1cc2[nH]c(=S)nc(NC3CCCC3)c2cc1OC	58*	60*	51*	70*	74*	60*
CNC(=O)C(C)NS(=O)(=O)c1ccc(F)cc1 (configuration not stated)	37*	40*	34*	36*	27*	36*
CC1(C)CC2CC(C)(CN2C(=O)c2cccs2)C1 (configuration not stated)	133*[activator]	100	157*[activator]	113	100	104
N#CCCN(/N=C/c1cccnc1)C1=NS(=O)(=O)c2ccccc21	89	87	85	95	96	87
COc1cccc(Nc2ccccc2C(=O)O)c1	130*[activator]	120*[activator]	138*[activator]	126*[activator]	127*[activator]	125*[activator]
CCn1c2ccccc2c2nc3ccccc3nc21	98	101	101	98	102	100
COc1ccc(-n2c(SCc3cn4c(C)cccc4n3)nc3ccccc3c2=O)cc1OC	95	99	98	96	105	96
CCOc1cc(/C=C2\SC(=O)N=C2N)ccc1O	87	86	77*	89	90	80
O=C(N/N=C/c1ccccc1)c1ccc(OCc2ccccc2)cc1	99	100	103	96	95	98
CN(NC(=O)CN1C(=O)c2ccccc2C1=O)C1=NS(=O)(=O)c2ccccc21	96	99	101	93	103	96
CN=c1scc(-c2ccccc2F)n1/N=C(\C)c1cccnc1	98	99	100	95	92	97
C/C(=C\c1ccccc1)C(=O)NCCc1ccccc1	94	98	101	95	100	96
O=C(N/N=C/c1ccc(-c2ccccc2[N+](=O)[O-])o1)c1cncc(Br)c1	89	84	72*	89	89	83
O=S(=O)(c1ccc2ncn(O)c2c1)N1CCOCC1	94	96	95	93	100	94
CC(C)c1nc2oc3c(=O)[nH]cnc3c2c2c1CCC2	70*	74*	79*	82	81	73*
COc1cc(/C=N/NC(=O)c2sc(N)c(C#N)c2C)ccc1O	96	93	93	96	95	90
CCn1c(C)c(CS(=O)(=O)c2ccccc2)[nH]c1=O	100	101	102	96	103	100
SMILES	Cdc42 wt GTP	HRas wt GTP bind	Rac1 wt GTP bind	Rac1 act GTP bind	Rab7 wt modul	Rab2A wt mod
O=[N+]([O-])c1cc2oc3c(c2c(C=NCc2ccccc2)c1O)CCCC3	74*	79*	73*	74*	78*	76*
CCCCCn1c(SCCc2ccccc2)nc2c1c(=O)[nH]c(=O)n2C	101	102	106	100	104	102
CCOC(=O)n1c(=O)n(Cc2ccc(Cl)c(Cl)c2)c2ccccc21	93	93	92	93	91	93
CC(C)N(C(=O)CSc1nnnn1-c1ccc2c(c1)OCO2)C(C)C	100	100	101	98	106	99
Cc1cc(N/N=C/c2ccc(O)cc2O)nc(-c2ccccc2O)n1	81	79*	71*	89	94	77*
O=C(COc1ncnc2cc([N+](=O)[O-])ccc12)NC(=O)NC1CCCCC1	80	85	75*	89	90	79*
COc1cccc(NC(=O)COC(=O)/C=C/c2ccc(Cl)cc2Cl)c1	79*	82	77*	80	86	79*
O=C(NNc1nc(-c2ccccc2)c2cc(Br)ccc2n1)c1ccc(S(=O)(=O)N2CCCCC2)cc1	94	95	96	93	99	93
O=C(CCCN1C(=O)c2cccc3cccc(c23)C1=O)NC1CCS(=O)(=O)C1 (configuration not stated)	97	98	99	96	97	96
S=C(Nc1ccc(N2CCOCC2)cc1)Nc1ccc2snnc2c1	95	96	99	92	95	97
Cc1noc(C)c1COc1ccc(C(=O)OCC(=O)NCc2ccccc2Cl)cc1	100	99	102	98	104	96
O=C(O)CCC(=O)Nc1ccc(C(=O)OC2CCCCC2)cc1	97	99	97	99	96	99
Cc1cccc(NC(=O)NNC(=O)c2sccc2-n2cccc2)c1	102	99	100	95	98	99
Cc1nc2cccc(C)n2c(=O)c1Cl	113	109	120*[activator]	101	105	110
Cc1cc(C(=O)N=Nc2c(O)n(C(C)C)c3ccccc23)n[nH]1	94	96	93	93	97	96
O=C(O)c1ccc(NC(=S)NC2CCCCC2)cc1	100	101	100	101	102	100
S=C(Nc1ccc(Oc2ccccc2)cc1)NC1CCCCCC1	79*	100	109	100	101	96
CC(NC(=O)COc1ccccc1F)C1CC2CCC1C2 (configuration not stated)	97	101	98	94	106	100
O=c1[nH]c(=O)c2nnc(N/N=C\c3ccc(O)cc3)nc2[nH]1	60*	63*	54*	74*	92	59*
CCOc1ccccc1C1C(C(=O)OC)=C(N)OC2=C1C(=O)CCC2 (configuration not stated)	125*[activator]	116	133*[activator]	110	111	118
O=Nc1c(O)[nH]c2ccc(F)cc12	94	96	100	93	102	96
